A short description of test [1]: qHTS Assay for Identifying Gametocytocidal Compounds (AID 743244).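 For max response: % is set by controls: 0 for no effect and ±100 for the full control effect; actives lower the fluorescent signal which means gametocytes are killed.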 Note: potency is the fitted concentration of half-maximal effect. The note with it: P. falciparum 3D7 stage III-V gametocytes, alamarBlue, 72 h; max response: stronger effect = lower value. In outline:
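Compounds are pinned into medium, gametocytes (stage III–V, 3D7, 20,000 cells/well) added, and plates held 72 h at 37 °C in 5% CO2. AlamarBlue follows for 24 h before fluorescence reading.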
(In general: qHTS replaces the single test concentration by a dilution series.)

Test [2] in a line: High-throughput drug toxicity screening in the BPDCN cell line Gen2.2 (AID 1224824; call rule not given here;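 note: cells exposed to compounds for 48 h before reading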). To be noted: Gen2.2 BPDCN cells; at 45.8 µM (top of the series) unless noted. The gist of the method: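 Seed 500 exponentially growing Gen2.2 cells/well; add compounds by pin tool; incubate 48 h, 37 °C, 5% CO2; add CellTiter-Glo, 15 min RT; read luminescence. % activity vs DMSO (100%) and bortezomib (0%).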

Test [3] is described as follows: High-throughput drug toxicity screening in the BPDCN cell line Cal-1 (AID 1224825; call rule not given here). The note with it: Cal-1 BPDCN cell viability, qHTS; at 45.8 µM (top of the series) unless noted. The gist of the method:
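Cal-1 cells, 500 per well in phenol-red-free RPMI with 10% FBS, exposed to compounds for 48 hours at 37C, 5% CO2. Viability read by CellTiter-Glo luminescence; percent activity normalized to DMSO (100%) and 9.2 uM bortezomib final (0%).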

A short description of test [4]: qHTS assay for measurement of the activity of small molecule inhibitors on Zika virus induced Caspase-3 activity in human iPSC derived neural progenitor cells (hNPCs) (AID 1224857). Note: % of control where 0% means no effect; nearly all actives have a fitted effect of over 65% in size. The gist of the method:
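Pretreat hNPCs with compound 1 h; infect ZIKV 2 FFU/cell; 6 h 37 C, 5% CO2; Caspase-Glo 3/7, 30 min RT; luminescence; normalize to no-virus and virus-only wells.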

The nature of test [5]: qHTS assay for measurement of the activity of small molecule inhibitors on Zika virus induced Caspase-3 activity in human astrocytoma cells (AID 1224859).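 Note: plate controls were ZIKV-infected untreated cells for no effect and uninfected cells for full effect.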 In outline: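 Human SNB-19 astrocytoma cells in RPMI 1640 with 10% FBS receive compound one hour ahead of Zika virus at 2 FFU/cell. After 6 h infection, caspase-3/7 activity is detected by Caspase-Glo luminescence.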
Test [6] can be described thus: qHTS Screen of the MIPE 4.0 Collection Against Ewings Sarcoma (RDES) (AID 1259252). Note: nearly all actives have a fitted effect of over 35% in size. Note: potency is the fitted concentration of half-maximal effect. The gist of the method:
(§1)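 Viability screen: 48 h incubation at 37C, 95% humidity, 5% CO2 with serially titrated compound, followed by CellTiter-Glo readout.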

Test [7] in a line: qHTS Screen of the MIPE 4.0 Collection Against Ewings Sarcoma (TC71) (AID 1259253). Note: nearly all actives have a fitted effect of over 40% in size. Note: potency is the fitted concentration of half-maximal effect. The gist of the method:
as §1

Test [8] is described as follows: qHTS Screen of the MIPE 4.0 Collection Against Ewings Sarcoma (EW8) (AID 1259255).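 For viability: 100% = DMSO-treated cells and 0% = medium-only wells without cells.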 Note: nearly all actives have a fitted effect of over 35% in size. Note: potency is the fitted concentration of half-maximal effect. In outline:
as §1

Test [9] in a line: qHTS profiling for inhibitors of Plasmodium falciparum (3D7) proliferation (AID 743322).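 Note: infected erythrocytes exposed to compound for 72 h before lysis; 100% = DMSO vehicle wells and 0% = 0.29 µM artemisinin.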 The note with it: P. falciparum 3D7 proliferation; at 28.7 µM (top of the series) unless noted. The gist of the method:
(§2)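 Erythrocytes infected with P. falciparum (0.3% parasitemia, 2.5% hematocrit) incubated with compounds 72 h at 37 C, 5% CO2. Lysis with saponin/Triton buffer containing SYBR Green I, overnight at room temperature in the dark; DNA fluorescence (485/535 nm) normalised to 0.29 uM artemisinin and DMSO.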

The nature of test [10]: qHTS profiling for inhibitors of Plasmodium falciparum (DD2) proliferation (AID 743323; call rule not given here). To be noted: lower = more inhibition; at 28.7 µM (top of the series) unless noted. In outline: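 1536-well qHTS; infected RBCs 0.3% parasitemia/2.5% Hct final; cpd 72 h 37 C 5% CO2; lysis buffer + SYBR Green I, o/n RT dark; FI 485/535; norm. to 0.29 uM artemisinin and DMSO, plate-stack corrected.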

Test [11] is described as follows: qHTS profiling of the MIPE4 collection as inhibitors of Plasmodium falciparum (3D7) proliferation (AID 743344; call rule not given here;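 note: scaled between DMSO vehicle wells and 0.29 µM artemisinin as full inhibition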). The note with it: P. falciparum 3D7 in erythrocytes, SYBR Green DNA fluorescence, 72 h; at 28.5 µM (top of the series) unless noted. The gist of the method:
as §2

Test [12] is described as follows: qHTS profiling of the MIPE4 collection as inhibitors of Plasmodium falciparum (DD2) proliferation (AID 743345; call rule not given here). To be noted: P. falciparum Dd2 in erythrocytes, SYBR Green DNA, 72 h; at 28.5 µM (top of the series) unless noted. The gist of the method: as §2
The nature of test [13]: qHTS profiling of the MIPE4 collection as inhibitors of Plasmodium falciparum (DD2) proliferation (Rep 2) (AID 743346; call rule not given here). To be noted: P. falciparum Dd2 in erythrocytes, SYBR Green DNA, 72 h; at 28.5 µM (top of the series) unless noted. In outline:
as §2

A short description of test [14]: qHTS profiling of the MIPE4 collection as inhibitors of Plasmodium falciparum (HB3) proliferation (AID 743347; call rule not given here;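 note: plate controls were DMSO vehicle wells for no effect and artemisinin wells for full effect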). The note with it: P. falciparum HB3 in erythrocytes, SYBR Green DNA, 72 h; at 28.5 µM (top of the series) unless noted. In outline:
as §2

Test [15] in a line: qHTS assay for small molecule agonists of the antioxidant response element (ARE) signaling pathway measured by Nrf2-dependant transcriptional activity - cell viability counter screen (AID 720653; active = well fitted curve in the direction sought with a large enough effect in the repeat runs; an effect the other way counts as inactive or inconclusive; note: % is set by controls: 0 for no effect and ±100 for the full control effect). The note with it: ARE-bla HepG2 viability, CellTiter-Glo ATP luminescence, 16 h; max response: stronger effect = lower value. The gist of the method:
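ARE-bla HepG2 cells treated with compounds for 16 h at 37C; this counter screen measures viability as intracellular ATP by CellTiter-Glo luminescence after 30 min at room temperature.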

Test [16] can be described thus: qHTS assay for cell viability of HEK293 cells (AID 743288). Note: % is set by controls: 0 for no effect and ±100 for the full control effect; nearly all actives have a fitted effect of over 50% in size. The note with it: ATP luminescence (CellTiter-Glo), 18 h; max response: stronger effect = lower value. In outline:
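HEK293 parental, 2,000 cells/well; ≥5 h pre-incubation 37 C; pintool compound addition; 18 h, 37 C; CellTiter-Glo 30 min RT; luminescence read.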

Test [17] can be described thus: qHTS assay for cell viability of the p53RE-bla HCT-116 cell line (AID 743292). Note: % is set by controls: 0 for no effect and ±100 for the full control effect; nearly all actives have a fitted effect of over 55% in size. The gist of the method: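 HCT-116 p53RE-bla cells seeded 4,000/well; 5 h at 37 C; compound (DMSO) added; 16 h at 37 C; CellTiter-Glo added, 30 min RT; luminescence read.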

Where “and” joins values, the source holds several entries; their conditions need not be identical. Equal values may be shown once. Inconclusive results are not listed. Calls of active or inactive are those of the source. Unless noted, calls come from the whole dose curve; as a rule, active = well fitted curve in the direction sought with a large enough effect; inconclusive = small, poorly fitted or top-dose-only effect, or another doubt; inactive = no such curve, though single readings can be large; an effect the other way counts as inactive or inconclusive.

As to `CCOC(=O)C1=C[C@@H](OC(CC)CC)[C@H](NC(C)=O)[C@@H](N)C1`, in test [1], the max response is -3.59% (inactive). Further, the cell viability, % of control (lower = more cytotoxic) in test [2] turned out to be 152%. Further, the viability (% of control) in test [3] amounted to 106%. Further, the Potency entry in test [4], in test [5], in [6], in test [7] and in [8] was “inactive” each time.

For the compound `Cc1cc2c(s1)Nc1ccccc1N=C2N1CCN(C)CC1`, the cell viability, % of control (lower = more cytotoxic) in test [2] was 199%. Also, the viability (% of control) in [3] was 115%. In addition, the Potency entry in [4], in test [5], in test [6], in test [7] and in test [8] was “inactive” each time.

With `CC(C)C[C@H](NC(=O)[C@H](Cc1ccccc1)NC(=O)c1cnccn1)B(O)O`, the Potency in [1] was 118 nM (active) and 316 nM (active); in [6], 33.2 nM (active); in [7], 41.8 nM (active); in test [8] it was 16.6 nM (active). The remaining parasite growth % (stronger effect = lower value) in test [9] was -0.334%. Moreover, in [10], the activity, percent of control was -0.17%. The compound further registered a parasite growth, % of DMSO control in [11] of 4.91%. Further, in [12], the parasite growth remaining, % of DMSO control (lower = more inhibition) was 7.19%. Besides, in test [13], the parasite growth, % of control (lower = inhibition) was found to be 7.61%. The growth, % of control in test [14] is 3.13%. Moreover, the cell viability, % of control (lower = more cytotoxic) in [2] came out at 3.61%. The viability (% of control) in test [3] is 3.36%. For the same compound, the Potency result in test [4] and in test [5] was “inactive” throughout.

Take `CCCCC(CC)COC(=O)C(C#N)=C(c1ccccc1)c1ccccc1` (centres undefined): the max response in test [15] was -8.35% (inactive); in [1], 17.2% (inactive); in [16] it was -27.9% (inactive). The Potency result in [17], in test [4], in test [5], in test [6], in [7] and in test [8] was “inactive” each time. Further, the parasite growth, % of DMSO control in test [11] is 9.47%. This compound also had a parasite growth remaining, % of DMSO control (lower = more inhibition) in [12] of 18.3%. This compound also had a parasite growth, % of control (lower = inhibition) in [13] of 11.9%. This compound showed a growth, % of control in test [14] of 7.29%. Further, the cell viability, % of control (lower = more cytotoxic) in test [2] is 157%. Moreover, the viability (% of control) in test [3] came out at 112%.

The record behind these values is PubChem BioAssay (NCATS).
